The structures appear in SMILES notation. The whole screen tested about 1,100 compounds, of which about 390 (35%) were called active. Another 30% or so got no clear call; they are omitted. This is one part of the list. Unmarked numbers belong to inactive results. The call rests on the fitted dose curve; in most records, active means well fitted inhibition curve with a large enough effect; inconclusive means small, poorly fitted or top-dose-only effect; inactive means flat fitted curve, though single readings scatter.
On the % scale 0 is the no-effect control and ±100 the full control effect; potency means the concentration at half of the fitted maximal effect.

The target of this experiment is Luciferin 4-monooxygenase (Photinus pyralis) (UniProt P08659). Put plainly: qHTS of Nrf2 Activators: Hit Validation in Secondary FLuc Assay. Further: nearly all actives have a fitted effect of over 65% in size. As to conditions: firefly luciferase inhibition counter-screen, luminescence; series mostly up to 57.5 µM; activity, negative = inhibition: at the top concentration. Summed up: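 Counter-screen on purified firefly luciferase with ATP and D-luciferin at Km concentrations; compounds flagged if they inhibit the enzyme, indicating possible reporter stabilization rather than ARE activation.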
On the technique in general: qHTS replaces the single test concentration by a dilution series.
As to `Cc1cccc(C)c1OCC(=O)N/N=C/C=C/c1ccco1`, the “activity, negative = inhibition” value was -26.1%. Still for that read-out and setting: then `CS(=O)(=O)c1nc(S(=O)(=O)c2ccc(Cl)cc2)c(N2CCN(CCO)CC2)s1`, with -0.882%.

Regarding `O=[N+]([O-])c1ccccc1S(=O)c1ccccc1[N+](=O)[O-]`, the “activity, negative = inhibition” value is 5.65%. `Cc1cc(C)c(C#N)c(OCC(=O)c2ccccc2)n1`: the “activity, negative = inhibition” value is 4.68%. Still for that read-out and setting: for `Nc1c(C(=O)C2CC2)sc2nc(-c3cccs3)cc(C(F)(F)F)c12` the value was -23.9%; for `Fc1cccc(Nc2nc3ccccc3n3cnnc23)c1`, -2.42%. As to `COc1cccc(/C=C2/CCC(CN(C)C)C2=O)c1` (stereo not given), the Potency was 1.51 µM (active).

With `O=C(CSc1nccc(-c2cccs2)n1)Nc1ccc(F)c(Cl)c1`, the “activity, negative = inhibition” value is 0.686%. In the case of `CCn1c(/C=C/c2ccccc2)nc2ccccc2c1=O`, the “activity, negative = inhibition” value is -25.2%. Turning to `CN1C2CCC1/C(=C\c1ccc(F)cc1)C(=O)/C2=C/c1ccc(F)cc1`, the “activity, negative = inhibition” value was 2.61%.

Take `Fc1cccc(Nc2cc(-n3cccn3)ncn2)c1`: the Potency is 10.7 µM (active). `c1ccc(-c2ccc3c(c2)NC(C2Nc4cc(-c5ccccc5)ccc4O2)O3)cc1` (stereo not given): the “activity, negative = inhibition” value was 1.75%. For `O=c1oc2ccccc2nc1/C=C(\O)c1ccc(Br)cc1`, the Potency is 6.01 µM (active).

Take `CCc1ccc(/C=C/c2c([N+](=O)[O-])c(=O)n(C)c(=O)n2C)cc1`: the “activity, negative = inhibition” value was -27.8%. Consider `Cc1cc(C)c2c(NC(=S)NC(=O)c3ccccc3)nn(C)c2n1`, for which the “activity, negative = inhibition” value is 0.252%. The same measure, in the same setting: then `Oc1ccccc1-n1nc2ccc3nonc3c2n1`, with -0.935%. Take `COc1ccc(Nc2nc(C)nc3sc4c(c23)CCC4)cc1O`: the “activity, negative = inhibition” value is -21.5%.

As to `CCOC(=O)c1ccc(NC(=O)c2nc(S(=O)(=O)Cc3ccccc3)ncc2Cl)cc1`, the Potency is 1.69 µM (active). Take `O=C1N/C(=N\N=C\c2ccco2)SC1Cc1ccc(F)cc1` (stereo not given): the “activity, negative = inhibition” value is -17.3%. Consider `O=C(Nc1nc2ccc(F)cc2s1)c1ccc([N+](=O)[O-])o1`, for which the Potency was 2.13 µM (active). For the molecule `CCOC(=O)Cc1csc(NC(=O)/C=C/c2ccco2)n1`, the Potency is 4.26 µM (active). On the same count and under the same terms, for `Cc1ccc2oc(-c3cccc(NC(=O)c4ccc(Br)o4)c3)nc2c1` the value was 8.49 µM (active). With `Nc1c(C(=O)c2ccc(Br)s2)oc2ccccc12`, the Potency is 2.69 µM (active). Turning to `O=C(Nc1ccc(OC(F)F)cc1)c1ncc(Cl)c(Cl)c1Cl`, the “activity, negative = inhibition” value is -17.4%. Same read-out and setting: then `CSc1nsc(SC)c1C(=O)Nc1ccc(Cl)cc1`, with -1.94%. As for `Cc1ccc(S(=O)(=O)c2nc(S(C)(=O)=O)sc2N2CCC(O)CC2)cc1`, the “activity, negative = inhibition” value is -0.609%. The same measure, in the same setting: then `Cc1sc2ncnc(NCc3ccco3)c2c1C`, with -16.7%.

As to `COC(=O)c1ccccc1NC(=O)/C=C/c1ccco1`, the Potency is 8.49 µM (active). For the molecule `COc1cccc(C(=O)Oc2ccccc2/C=C\C(=O)c2cc3ccccc3o2)c1`, the Potency is 1.51 µM (active). Turning to `O=C(Nc1cccc([N+](=O)[O-])c1)Nc1cccs1`, the Potency is 10.7 µM (active). As for `O=C(NN=Cc1cccc([N+](=O)[O-])c1)c1cccc2ccccc12`, the “activity, negative = inhibition” value was -21%.

For the molecule `O=C1/C(=C\c2ccco2)NC(=S)N1c1ccccc1`, the Potency was 8.49 µM (active).

Take `COc1ccc(N2CCCC2)c(NC(=O)c2ccc([N+](=O)[O-])o2)c1`: the “activity, negative = inhibition” value is -4.51%. In the case of `Cc1ccc(NC(=O)c2ccc([N+](=O)[O-])s2)cc1S(=O)(=O)N1CCOCC1`, the “activity, negative = inhibition” value was -3.39%.

Consider `COc1cc(OC)cc(-c2nc3ccccc3s2)c1`, for which the Potency is 3.79 µM (active). On the same count and under the same terms, for `CC(=O)Nc1ccc(O)c(-c2nc3ccccc3s2)c1` the value was 2.13 µM (active); for `Clc1ccc(/C=N/Nc2nnc(Cl)c3ccccc23)cc1`, 0.338 µM (active). On the same count and under the same terms, then `O=c1cc(-c2ccccc2)oc2ccc(Cl)cc12`, with 0.849 µM (active); and `CSc1ccc(C2NN=C(c3ccccc3)S2)cc1` (stereo not given), with 0.0426 µM (active).

Turning to `CNc1ccc(Br)cc(C(=O)/C=C/c2cccc(OC)c2)c1=O`, the Potency is 8.49 µM (active). Same read-out and setting: then `COc1cc2c(cc1NC(=O)c1ccco1)CCCC2`, with 7.57 µM (active); and `O=C(Nc1ccccc1F)c1cc(-c2ccco2)nc2ccccc12`, with 10.7 µM (active).

`Cc1ccc(S(=O)(=O)c2nc(S(C)(=O)=O)sc2N2CCN(C)CC2)cc1`: the “activity, negative = inhibition” value is -2.83%. The same measure, in the same setting: then `CCC1C/C(=C/c2cccs2)C(=O)/C(=C/c2cccs2)C1` (stereo not given), with -23.6%.

On to `N=c1oc2ccccc2cc1-c1nc(-c2ccccc2)cs1`, for which the Potency is 2.69 µM (active). On the same count and under the same terms, then `CSc1nc2sc3c(c2c(=O)n1C)CCC(C)C3` (stereo not given), with 6.01 µM (active).

For the molecule `CN(Cc1ccccc1)C(=O)c1ccc([N+](=O)[O-])o1`, the “activity, negative = inhibition” value is 1.73%. Take `CSc1ccc(-c2cc(=O)c3ccccc3o2)cc1`: the Potency is 1.2 µM (active). As to `COC(=O)c1sccc1NC(=O)c1c(C)noc1C`, the “activity, negative = inhibition” value is 3.32%. As for `COc1ncccc1-c1cc2nc(NCCNC(C)=O)n(C)c(=O)c2s1`, the Potency was 15.1 µM (active). Consider `COC(=O)c1ccccc1NC(=O)c1cc(-c2ccco2)on1`, for which the “activity, negative = inhibition” value is -22.9%. The same measure, in the same setting: then `CCOc1ccccc1NS(=O)(=O)c1c(C(=O)OC)sc2cccc(F)c12`, with 2.09%.

As to `COc1ccc(NC(=O)CSc2ccc(-c3ccco3)nn2)cc1OC`, the Potency was 15.1 µM (active). Turning to `COc1ccc(Cl)cc1NC(=O)CSc1c2c(nc3ccccc13)CCC2`, the “activity, negative = inhibition” value is 1.24%. As to `CC(=O)N(/N=C1\Sc2ccccc2C1=O)c1ccccc1`, the Potency was 0.301 µM (active).

As to `COc1ccccc1NC(=O)c1ccc(Cl)c(S(=O)(=O)NCc2ccco2)c1`, the “activity, negative = inhibition” value is -25.3%.

In the case of `Cc1cccc(N=C/C(C(=O)C(F)(F)F)=C(\O)c2ccco2)c1`, the Potency was 10.7 µM (active). Consider `O=C1/C(=C\c2ccc(Cl)cc2)CCC1CNc1ccc(Cl)cc1` (stereo not given), for which the Potency was 19 µM (active).

In the case of `O=C(/C=C/c1ccco1)Nc1cccnc1Cl`, the Potency was 6.01 µM (active). With `O=C(Nc1ccc(F)cc1)c1nsc(Cl)c1Cl`, the Potency was 1.69 µM (active). Consider `Cc1cc(O)cc2c1C(=O)/C(=C/c1ccco1)O2`, for which the Potency is 2.39 µM (active). With `COc1cc(/C=N/Nc2ccccn2)cc(OC)c1O`, the Potency is 2.13 µM (active).

Turning to `COc1cccc(C2=CC(c3cccs3)n3nnnc3N2)c1` (stereo not given), the “activity, negative = inhibition” value is -29.4%. Regarding `CCCS(=O)(=O)c1nc(S(=O)(=O)c2ccc(C)cc2)c(N2CC(C)OC(C)C2)s1` (stereo not given), the “activity, negative = inhibition” value was -1.58%. On the same count and under the same terms, then `O=c1cc(-c2cccc(Br)c2)oc2cccc(O)c12`, with -4.58%; and `CCn1c(=O)oc2cc(NC(=O)CCl)ccc21`, with 1.74%. As to `COc1ccc([C@H]2Cc3cccc(O)c3C(=O)O2)cc1O`, the “activity, negative = inhibition” value is 0.428%. Regarding `COc1c(Cl)cc(C(=O)NCc2ccco2)cc1Cl`, the “activity, negative = inhibition” value was 1.36%.

For `Nc1c(C(=O)c2cccs2)oc2ccccc12`, the Potency is 9.53 µM (active).

Consider `COC(=O)c1sccc1NC(=O)c1cccc(F)c1`, for which the “activity, negative = inhibition” value is 5.88%. As for `Cc1nn2c(-c3ccccc3)nnc2c2ccccc12`, the Potency was 10.7 µM (active). With `O=C(CCCc1ccccc1)Nc1cccc([N+](=O)[O-])c1`, the Potency is 7.57 µM (active). Still for that read-out and setting: then `COc1ccccc1Cc1c(-c2ccco2)nc2ccc(Cl)cn12`, with 2.39 µM (active).

With `Clc1ccc(C=Cc2ccccn2)cc1`, the Potency was 0.379 µM (active). On to `Cc1ccc(Cc2c(-c3ccco3)nc3c(C)cc(Br)cn23)cc1`, for which the Potency was 5.36 µM (active). Still for that read-out and setting: for `N#Cc1ccccc1N/C=C/C(=O)c1ccc(Cl)cc1` the value was 0.12 µM (active); for `CCN(C(=O)Cn1nnc2sc(-c3ccccc3)cc2c1=O)c1cccc(C)c1`, 12 µM (active). Still for that read-out and setting: for `Clc1ccc(/C=C/c2ncc3ccccn23)cc1` the value was 1.51 µM (active). Still for that read-out and setting: then `Cc1csc(NC(=O)c2cc(-c3ccco3)nc3ccccc23)n1`, with 5.36 µM (active). `O=c1oc2ccc(Cl)cc2nc1/C=C(\O)c1ccco1`: the “activity, negative = inhibition” value was -26.9%.

For `Fc1ccc2nc(Nc3nc4c(F)cc(F)cc4s3)sc2c1`, the Potency was 6.75 µM (active). As to `O=C(N/N=C/c1ccc(Br)s1)c1cccs1`, the Potency was 6.75 µM (active). Turning to `O=C(CC(=O)Nc1ccccc1[N+](=O)[O-])Nc1ccccc1[N+](=O)[O-]`, the “activity, negative = inhibition” value was 0.965%. `O=C(Nc1ccccn1)c1csc2c1CCCC2`: the Potency is 3.01 µM (active). Turning to `Cc1sc2ncnc(SCc3ccco3)c2c1C`, the “activity, negative = inhibition” value was -5.64%. As to `CCNc1nc(NCC)nc(N(C)/N=C/c2ccco2)n1`, the “activity, negative = inhibition” value was 0.966%. Regarding `O=C1Nc2cccnc2N(C(=O)CCl)c2ccccc21`, the “activity, negative = inhibition” value is -2.21%. For the molecule `Cc1ccc2c(N)c(C(=O)c3ccccc3)sc2n1`, the Potency is 9.53 µM (active). Regarding `O=C(N/N=C/c1ccsc1)c1ccc2ccccc2n1`, the Potency was 10.7 µM (active).

In the case of `Cc1cccc(C)c1NC(=S)NC(=O)c1cccc(Cl)c1`, the “activity, negative = inhibition” value is -4.09%. Still for that read-out and setting: then `COC(=O)c1cc(S(=O)(=O)C(C)C)c(S(C)=O)s1` (stereo not given), with 1.94%; and `Cc1ccc(S(=O)(=O)CCSC(=N)N)cc1`, with 4.13%. On to `CC(C)(C)OC(=O)NCCC(=O)N/N=C/c1cccc2cccnc12`, for which the “activity, negative = inhibition” value is -3.55%. Same read-out and setting: for `Cc1nc(C)c(C(=O)N/N=C/c2ccco2)s1` the value was -9.17%; for `COC(=O)c1sccc1NC(=O)c1cccc(Cl)c1`, -4.91%. With `CNc1ccc(Br)cc(C(=O)/C=C/c2cccc(Cl)c2Cl)c1=O`, the Potency was 4.78 µM (active). Same read-out and setting: then `O=[N+]([O-])c1ccccc1C=NNc1ccccc1`, with 2.69 µM (active). Take `Cn1c(SCC(=O)N/N=C/C=C\c2ccccc2[N+](=O)[O-])nc2ccccc21`: the “activity, negative = inhibition” value is -28.9%.

For the molecule `O=C(C=Cc1ccccc1Cl)c1ccccc1`, the Potency is 0.953 µM (active). Same read-out and setting: for `COc1c(C(=O)Nc2nnc(C3CC3)s2)csc1Cl` the value was 7.57 µM (active).

For the molecule `Clc1ccc2nc(-c3ccco3)c(Cc3ccccc3)n2c1`, the Potency is 10.7 µM (active). On to `COc1nc2ccc(C)cc2cc1-c1noc(-c2ccccc2)n1`, for which the “activity, negative = inhibition” value was -6.47%. With `Cc1cc(N2CCOCC2)n2nc(-c3cccc(F)c3)cc2n1`, the “activity, negative = inhibition” value was -21.8%. With `Cn1c(=O)c2nc(NCc3ccccc3)sc2n(C)c1=O`, the “activity, negative = inhibition” value was 5.85%. As to `COc1ccc(NC(=O)c2cc(-c3cccs3)on2)c(OC)c1`, the “activity, negative = inhibition” value was -23.9%. On to `C/C(=N\NC(=O)COc1ccccc1[N+](=O)[O-])c1cccs1`, for which the Potency was 9.53 µM (active).

As to `Cn1c(/N=C(\N)c2ccccc2)nc2ccccc21`, the Potency is 1.35 µM (active).

In the case of `CC(=O)N1CCc2c(sc(NC(=O)CCS(=O)(=O)c3ccccc3)c2C#N)C1`, the “activity, negative = inhibition” value was 2.37%. On to `COc1ccc(Cl)cc1NC(=O)CCS(=O)(=O)c1cccc2nonc12`, for which the “activity, negative = inhibition” value is -0.0594%. Still for that read-out and setting: then `O=C(Nc1nnc(-c2cccs2)s1)C1CC1`, with -26.1%.

The values are drawn from PubChem BioAssay AID651597 (National Center for Advancing Translational Sciences (NCATS), 2012).
